Most compounds without a hit are left out; they make up all but 1.9% or so of the library.
26S disassembly = blocks ATP-dependent breakdown of the yeast 26S proteasome; anti-FLAG beads, GFP-proteasome disassembly, flow cytometry; inhibition of disassembly, % (test concentration not listed); actives 0.2% (n = 24,000);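 active = inhibition of disassembly above about 33%, limit read from the data; inconclusive = likely self-fluorescent, control bead median signal at least 40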;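 also: plate controls were ATP control with full disassembly for no effect and ATP-gamma-S intact proteasomes for full effect; higher percent means more bead fluorescence retained so stronger block of disassembly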
VLA-4 agonist = allosterically activates the human VLA-4 integrin; activation, % at 10 µM (by protocol); 24,000 tested, under 10 active; Jurkat cells, LDV-FITC binding, flow cytometry;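 active = fluorescent ligand binding to cells raised by more than 40% of the manganese-induced maximum; inconclusive = compound's own fluorescence above 85% of the ligand control signal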;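 also: 0% = ligand binding without compound and 100% = manganese-stimulated maximal binding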
Autofluor Jurkat = autofluorescence counter-screen for VLA-4 integrin assays | fluorescence ratio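 (tested at 10 µM compound in the well)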 | actives 0.61% (n = 24,000) | AID 576 | Jurkat cells, compound autofluorescence, flow cytometry; active compounds read high; 1 = vehicle-only cell background;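 active = fluorescence ratio above 2.44, which is 1 plus 3 SD of all ratios; inconclusive = signal too bright to measure linearly, ratio around 10 or more; inactive = fluorescence ratio below 2.44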;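 also: green fluorescence of cells measured with 488 nm excitation and 530 nm emission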
VLA-4 antagonist = inhibitors of LDV-FITC ligand binding to Mn2+-activated human VLA-4 integrin. actives 0.2% (n = 24,000). P13612. Jurkat cells, LDV-FITC binding with Mn2+, flow cytometry; 100% = Mn2+-driven binding gain fully reversed. AID 529. inhibition, % at 10 µM (by protocol);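 active = inhibition above 50%; inconclusive = compound itself fluorescent, judged against control cell fluorescence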;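 also: 0% = Mn2+ stimulated cells lacking compound and 100% = ligand binding without Mn2+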
FPRL1 binder = ligands of human FPRL1, also counter-screen for FPR ligands; FPRL1-expressing cells, fluorescent ligand binding inhibition, flow cytometry; inhibition, % (test concentration not listed); actives 0.3% (n = 24,000); AID 441;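 also: 0% = buffer alone and 100% = receptor blocker peptide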
FPR binder = human FPR ligand, with FPRL1 counter-screen. P21462. FPR-expressing cells, fluorescent ligand binding, flow cytometry. inhibition, % (test concentration not listed). actives 0.74% (n = 24,000);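 also: 0% = buffer wells and 100% = receptor blocker peptide wells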
* marks the source's active call; other numbers are inactive results; ? = inconclusive. Rule as the data show it, unless noted: active = inhibition above about 30%; inconclusive = no clear call, values can overlap the other calls; inactive = below that.

SMILES | 26S disassembly | VLA-4 agonist | Autofluor Jurkat | VLA-4 antagonist | FPRL1 binder | FPR binder
CC(C)[C@@]1(NC(=O)[C@@H]2C=C3c4cccc5[nH]cc(c45)C[C@H]3N(C)C2)O[C@@]2(O)[C@@H]3CCCN3C(=O)[C@H](Cc3ccccc3)N2C1=O | 18 | ? | 3.5* | ? | 1 | -4
Cc1ccccc1-c1nc(CS(=O)CC(=O)N2CCC3(CC2)OCCO3)c(C)o1 (stereo not drawn) | -1 | -8 | 1 | -5 | 2 | 6
